Assay results published in PubChem BioAssay (Tox21).
Values joined by “and” are separate entries in the source; they are usually repeats but may differ in a detail not shown here. Identical values can stand only once. A structure can be active in one record and inactive in another. Active and inactive are the calls of the source. Where a call stands in place of a potency, no number is given. Unless noted, calls follow the shape of the dose curve; as a rule, active = well fitted curve in the direction sought with a large enough effect in the repeat runs; inconclusive = weak or mixed curves; inactive = no such curve, though single readings can be large; an effect the other way counts as inactive or inconclusive.

Assays:
[1] = qHTS assay to identify small molecule antagonists of the thyroid receptor (TR) signaling pathway (AID 743065); conditions: GH3.TRE-Luc, T3-stimulated luciferase inhibition, 23.5 h; series mostly up to 70.3 µM; also: nearly all actives have a fitted effect of over 55% in size; also: potency is read from the fitted curve at half-maximal effect
Method in brief: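 GH3.TRE-Luc rat pituitary cells (two TREs driving luciferase) were dosed with compound, then stimulated with 1 nM T3 (final) for 23.5 h at 37 C. ONE-Glo luminescence was the read-out, with CellTiter-Fluor fluorescence as the cytotoxicity counter-screen.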

[2] = test system: thyroid hormone receptor (rat, GH3 cells); assay: qHTS assay to identify small molecule agonists of the thyroid receptor (TR) signaling pathway (AID 743066; calls by dose curve); conditions: GH3.TRE-Luc cells, TR agonist luciferase, 24 h; series mostly up to 83.9 µM
[3] = qHTS assay to identify small molecule antagonists of the estrogen receptor alpha (ER-alpha) signaling pathway using the BG1 cell line - cell viability counter screen (AID 743081); conditions: BG1Luc4E2 viability, CellTiter-Fluor, 22 h; series mostly up to 70.3 µM;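 also: compound given together with 17beta-estradiol as the ER stimulus; nearly all actives have a fitted effect of over 45% in size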
Aromatase (Homo sapiens) = Aromatase (Homo sapiens) (UniProt P11511); assay: qHTS assay to identify aromatase inhibitors (AID 743083); conditions: MCF-7 aro ERE, testosterone-driven ERE luciferase, 24 h; series mostly up to 70.3 µM; also: nearly all actives have a fitted effect of over 55% in size; also: potency is read from the fitted curve at half-maximal effect
[4] = biological target: Estrogen receptor (Homo sapiens) (UniProt P03372); assay: qHTS assay to identify small molecule antagonists of the estrogen receptor alpha (ER-alpha) signaling pathway (AID 743069; active = well fitted curve in the direction sought with a large enough effect in the signal ratio in the repeat runs, not every such curve was filed as active; inconclusive = weak or mixed curves, or effect the other way; inactive = no such curve, though single readings can be large or run the other way; the % refers to the signal ratio; also: potency is read from the fitted curve at half-maximal effect); conditions: HEK293 ER-alpha-UAS-bla, beta-lactamase ratio, antagonist mode; series mostly up to 69.4 µM
Method in brief: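 In this cell-based reporter format, GripTite HEK293 cells harbouring ER-alpha-UAS-bla were grown overnight with 2% charcoal-stripped FBS, dosed with DMSO-dissolved compounds, then challenged with 17beta-estradiol. After 18 hr at 37C, beta-lactamase activity was detected by FRET fluorescence.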

[5] = qHTS assay to identify small molecule antagonists of the estrogen receptor alpha (ER-alpha) signaling pathway - cell viability counter screen (AID 743074; calls by dose curve; also: nearly all actives have a fitted effect of over 45% in size); conditions: ERalpha-bla HEK293 viability, CellTiter-Glo luminescence, 18 h; series mostly up to 69.4 µM
[6] = biological target: Estrogen receptor (Homo sapiens) (UniProt P03372); assay: qHTS assay to identify small molecule agonists of the estrogen receptor alpha (ER-alpha) signaling pathway (AID 743075; calls by dose curve; also: potency is read from the fitted curve at half-maximal effect); conditions: HEK293 ER-alpha-UAS-bla, beta-lactamase FRET ratio, 18 h; series mostly up to 70.1 µM
[7] = biological target: Estrogen receptor (Homo sapiens) (UniProt P03372); assay: qHTS assay to identify small molecule agonists of the estrogen receptor alpha (ER-alpha) signaling pathway using the BG1 cell line (AID 743079); conditions: BG1Luc4E2 cells, ERE-luciferase agonist, 22 h; activation: at 70.3 µM (top of the series) unless noted; also: nearly all actives have a fitted effect of over 20% in size; also: potency is read from the fitted curve at half-maximal effect
[8] = qHTS assay to identify small molecule antagonists of the estrogen receptor alpha (ER-alpha) signaling pathway using the BG1 cell line (AID 743080; calls by dose curve;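 also: BG1 cells stimulated with 17beta-estradiol alongside compound; nearly all actives have a fitted effect of over 25% in size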; also: potency is read from the fitted curve at half-maximal effect); conditions: BG1Luc4E2 ERE-luciferase antagonist mode, luminescence; series mostly up to 70.3 µM
Method in brief: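 BG1-Luc-4E2 cells (endogenous full-length ER-alpha, stable 4×ERE-luciferase) were starved 5 days in phenol-red-free medium with 10% charcoal-stripped FBS, plated 24 h, then given compound plus 17beta-estradiol for 21.5 h at 37 C; ONE-Glo luminescence read after 30 min.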

Aromatase (Homo sapiens), sequence (P11511 whole entry, looked up): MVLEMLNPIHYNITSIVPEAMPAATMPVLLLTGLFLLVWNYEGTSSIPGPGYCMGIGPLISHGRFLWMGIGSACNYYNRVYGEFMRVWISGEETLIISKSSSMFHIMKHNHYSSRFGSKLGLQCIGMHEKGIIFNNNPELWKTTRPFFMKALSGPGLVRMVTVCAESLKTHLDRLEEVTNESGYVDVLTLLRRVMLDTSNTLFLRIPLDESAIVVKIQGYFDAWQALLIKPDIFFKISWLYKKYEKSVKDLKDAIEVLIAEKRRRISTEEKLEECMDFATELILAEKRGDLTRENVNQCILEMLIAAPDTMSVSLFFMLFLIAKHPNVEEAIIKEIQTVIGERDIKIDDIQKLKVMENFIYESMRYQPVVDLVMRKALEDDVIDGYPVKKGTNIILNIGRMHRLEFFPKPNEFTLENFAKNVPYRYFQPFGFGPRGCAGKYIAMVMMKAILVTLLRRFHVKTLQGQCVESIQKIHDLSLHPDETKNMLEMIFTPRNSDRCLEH
Estrogen receptor (Homo sapiens), sequence (P03372 whole entry, looked up): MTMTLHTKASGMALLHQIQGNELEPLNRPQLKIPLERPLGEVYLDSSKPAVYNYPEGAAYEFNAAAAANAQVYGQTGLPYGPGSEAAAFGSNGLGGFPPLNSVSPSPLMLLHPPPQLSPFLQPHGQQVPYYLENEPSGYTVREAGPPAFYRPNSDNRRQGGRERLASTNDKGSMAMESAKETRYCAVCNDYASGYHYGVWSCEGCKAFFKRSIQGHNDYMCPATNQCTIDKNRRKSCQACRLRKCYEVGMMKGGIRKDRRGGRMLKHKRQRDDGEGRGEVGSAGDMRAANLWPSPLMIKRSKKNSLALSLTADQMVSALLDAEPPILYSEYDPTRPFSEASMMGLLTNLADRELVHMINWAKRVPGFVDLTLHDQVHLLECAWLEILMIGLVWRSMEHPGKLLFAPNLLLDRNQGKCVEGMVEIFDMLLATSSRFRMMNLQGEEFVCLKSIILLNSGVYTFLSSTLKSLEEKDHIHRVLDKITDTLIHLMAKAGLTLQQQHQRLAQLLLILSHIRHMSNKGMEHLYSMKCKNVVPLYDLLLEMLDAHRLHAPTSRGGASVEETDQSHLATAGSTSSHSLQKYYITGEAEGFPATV

SMILES: CC(CN1c2ccccc2Sc2ccccc21)N(C)C (stereo not drawn)
- Potency [1]: 26.6 µM (active) and 27.6 µM (active) and 61.1 µM (active)
- Potency [2]: inactive
- Potency [3]: inactive
- Potency (Aromatase (Homo sapiens)): inactive and 61.8 µM (active)

SMILES: Cc1ccc(Cl)cc1
- Potency [4]: inactive
- Potency [5]: inactive
- Potency [6]: inactive
- Potency [7]: inactive
- Potency [8]: inactive
- Potency [3]: inactive
- Potency (Aromatase (Homo sapiens)): inactive

SMILES: CC(C)(C)NC[C@H](O)COc1nsnc1N1CCOCC1
- Potency [1]: inactive
- Potency [2]: inactive
- Potency [5]: inactive
- Potency [3]: inactive

SMILES: COc1ccc2cc3[n+](cc2c1OC)CCc1cc2c(cc1-3)OCO2
- Potency [1]: 61.6 µM (active)
- Potency [2]: inactive
- Potency [6]: inactive
- Potency [8]: 26.6 µM (active)
- Potency (Aromatase (Homo sapiens)): inactive

SMILES: Nc1cccc(C(F)(F)F)c1
- Potency [1]: inactive
- Potency [2]: inactive
- Potency [4]: inactive
- Potency [5]: inactive
- Potency [6]: inactive
- Potency [7]: inactive
- Potency [8]: inactive
- Potency [3]: inactive
- Potency (Aromatase (Homo sapiens)): inactive

SMILES: O=C(c1ccccc1)c1ccc(O)c(O)c1O
- Potency [2]: inactive
- Potency [4]: inactive
- Potency [5]: inactive
- Potency [6]: 61.6 µM [inconclusive] (active)
- Potency [7]: 61.1 µM (active)
- Potency [8]: inactive
- Potency [3]: inactive
- Potency (Aromatase (Homo sapiens)): inactive

SMILES: C[n+]1ccn(CCO)c1
- Potency [1]: inactive
- Potency [2]: inactive
- Potency [5]: inactive
- Potency [8]: inactive
- Potency [3]: inactive
- Potency (Aromatase (Homo sapiens)): inactive

SMILES: Nc1nc(N)c2nc(-c3ccccc3)c(N)nc2n1
- Potency [1]: 55.1 µM (active) and 54.5 µM (active)
- Potency [2]: inactive
- Potency [7]: inactive and 68.6 µM (active)
- Potency (Aromatase (Homo sapiens)): inactive

SMILES: CC/C=C(\C(=O)N[C@@H]1C(=O)N2C(C(=O)OCOC(=O)C(C)(C)C)=C(COC(N)=O)CS[C@H]12)c1csc(N)n1
- Potency [1]: inactive
- Potency [2]: inactive
- Potency [5]: inactive
- Potency [6]: inactive
- Potency [7]: inactive
- Potency [8]: inactive
- Potency (Aromatase (Homo sapiens)): inactive

SMILES: Cc1nnc(NS(=O)(=O)c2ccc(N)cc2)s1
- Potency [4]: inactive
- Potency [5]: inactive
- Potency [6]: inactive
- Potency [7]: inactive
- Potency [8]: inactive
- Potency [3]: inactive
- Potency (Aromatase (Homo sapiens)): inactive

SMILES: Cc1ccncc1
- Potency [1]: inactive
- Potency [2]: inactive
- Potency [4]: inactive
- Potency [5]: inactive
- Potency [6]: inactive
- Potency [7]: inactive
- Potency [8]: inactive
- Potency [3]: inactive
- Potency (Aromatase (Homo sapiens)): inactive

SMILES: CC[N+](CC)(CC(=O)Nc1c(C)cccc1C)Cc1ccccc1
- Potency [5]: inactive
- Potency [3]: inactive
- Potency (Aromatase (Homo sapiens)): inactive

SMILES: O=C(NCC1CCCCN1)c1cc(OCC(F)(F)F)ccc1OCC(F)(F)F (stereo not drawn)
- Potency [1]: 53.5 µM (active)
- Potency [2]: inactive
- Potency [5]: inactive
- Potency [3]: inactive

SMILES: CC(=O)OCCC(C)C
- Potency [1]: inactive
- Potency [2]: inactive
- Potency [5]: inactive
- Potency [3]: inactive
- Potency (Aromatase (Homo sapiens)): inactive

SMILES: CC(C=O)Cc1ccc(C(C)(C)C)cc1 (stereo not drawn)
- Potency [1]: 43.3 µM (active)
- Potency [2]: inactive
- Potency [5]: inactive
- Potency [3]: inactive
- Potency (Aromatase (Homo sapiens)): inactive

SMILES: CC(O)CNCC(C)O (stereo not drawn)
- Potency [1]: inactive
- Potency [2]: inactive
- Potency [4]: inactive
- Potency [5]: inactive
- Potency [6]: inactive
- Potency [7]: inactive
- Potency [8]: inactive
- Potency [3]: inactive
- Potency (Aromatase (Homo sapiens)): inactive

SMILES: CCCOCC(C)O (stereo not drawn)
- Potency [1]: inactive
- Potency [2]: inactive
- Potency [5]: inactive
- Potency [3]: inactive
- Potency (Aromatase (Homo sapiens)): inactive

SMILES: C=C(C)CC(C)(C)C
- Potency [1]: inactive
- Potency [2]: inactive
- Potency [5]: inactive
- Potency [3]: inactive

SMILES: C=C(CC(=O)O)C(=O)O
- Potency [1]: inactive
- Potency [2]: inactive
- Potency [5]: inactive
- Potency [3]: inactive
- Potency (Aromatase (Homo sapiens)): inactive

SMILES: Cc1ccc([N+](=O)[O-])cc1N
- Potency [1]: inactive
- Potency [2]: inactive
- Potency [4]: inactive
- Potency [6]: inactive
- Potency [7]: inactive
- Potency [8]: inactive
- Potency [3]: inactive
- Potency (Aromatase (Homo sapiens)): inactive

SMILES: Cc1cc(CC(=O)O)n(C)c1C(=O)c1ccc(Cl)cc1
- Potency [1]: inactive
- Potency [2]: inactive
- Potency [5]: inactive
- Potency [3]: inactive
- Potency (Aromatase (Homo sapiens)): inactive

SMILES: Cc1ccc(C(C)C)cc1
- Potency [1]: inactive
- Potency [2]: inactive
- Potency [4]: inactive
- Potency [5]: inactive
- Potency [6]: inactive
- Potency [7]: inactive
- Potency [8]: inactive
- Potency [3]: inactive
- Potency (Aromatase (Homo sapiens)): inactive

SMILES: CCN(CC)CCNC(=O)c1ccc(N)cc1
- Potency [1]: inactive
- Potency [2]: inactive
- Potency [5]: inactive
- Potency [3]: inactive
- Potency (Aromatase (Homo sapiens)): inactive

SMILES: COC(=O)/C=C\C(=O)OC
- Potency [1]: inactive
- Potency [2]: inactive
- Potency [5]: inactive
- Potency [3]: inactive

SMILES: N[C@@H](Cc1cc(I)c(Oc2ccc(O)c(I)c2)c(I)c1)C(=O)O
- Potency [4]: 23.9 µM [inconclusive] (active) and inactive
- Potency [5]: inactive
- Potency [6]: 9.51 µM [activator] (active) and inactive and 51 µM [fluorescent] (active)
- Potency [7]: 37.1 µM (active) and 40.2 µM (active)
- Potency [8]: 26.6 µM (active) and inactive and 8.02 µM (active)
- Potency [3]: inactive
- Potency (Aromatase (Homo sapiens)): inactive

SMILES: CCCCCCCCCCCCCC(=O)O
- Potency [1]: inactive
- Potency [2]: inactive
- Potency [4]: inactive
- Potency [6]: inactive
- Potency [7]: inactive
- Potency [8]: inactive
- Potency [3]: inactive
- Potency (Aromatase (Homo sapiens)): inactive

SMILES: CCCCC(CC)COC(=O)c1ccc(C(=O)OCC(CC)CCCC)cc1 (stereo not drawn)
- Potency [1]: inactive
- Potency [2]: inactive
- Potency [5]: inactive
- Potency [3]: inactive
- Potency (Aromatase (Homo sapiens)): inactive

SMILES: OC1CCCCC1
- Potency [1]: inactive
- Potency [2]: inactive
- Potency [4]: inactive
- Potency [5]: inactive
- Potency [6]: inactive
- Potency [7]: inactive
- Potency [8]: inactive
- Potency [3]: inactive
- Potency (Aromatase (Homo sapiens)): inactive

SMILES: CCCOC(=O)NCCCN(C)C
- Potency [1]: inactive
- Potency [2]: inactive
- Potency [5]: inactive
- Potency [3]: inactive
- Potency (Aromatase (Homo sapiens)): inactive

SMILES: CC(=O)C(C)C
- Potency [1]: inactive
- Potency [2]: inactive
- Potency [4]: inactive
- Potency [5]: inactive
- Potency [6]: inactive
- Potency [7]: inactive
- Potency [8]: inactive
- Potency [3]: inactive
- Potency (Aromatase (Homo sapiens)): inactive

SMILES: CC(=O)OC[C@H]1O[C@@](COC(C)=O)(O[C@H]2O[C@H](COC(C)=O)[C@@H](OC(C)=O)[C@H](OC(C)=O)[C@H]2OC(C)=O)[C@@H](OC(C)=O)[C@@H]1OC(C)=O
- Potency [1]: inactive
- Potency [2]: inactive
- Potency [5]: inactive
- Potency [3]: inactive
- Potency (Aromatase (Homo sapiens)): inactive

SMILES: CCn1cc(C(=O)O)c(=O)c2cc3c(cc21)OCO3
- Potency [1]: inactive
- Potency [2]: inactive
- Potency [5]: inactive
- Potency [3]: inactive
- Potency (Aromatase (Homo sapiens)): inactive

SMILES: CCCCCC(C)=O
- Potency [1]: inactive
- Potency [2]: inactive
- Potency [5]: inactive
- Potency [3]: inactive
- Potency (Aromatase (Homo sapiens)): inactive

SMILES: OCc1ccc(Cl)cc1Cl
- Potency [1]: inactive
- Potency [2]: inactive
- Potency [5]: inactive
- Potency [3]: inactive
- Potency (Aromatase (Homo sapiens)): inactive

SMILES: O=C1C(N(CO)C(=O)NCO)N(CO)C(=O)N1CO (stereo not drawn)
- Potency [1]: inactive
- Potency [2]: inactive
- Potency [4]: inactive
- Potency [5]: inactive
- Potency [6]: inactive
- Potency [7]: inactive
- Potency [8]: inactive
- Potency [3]: inactive
- Potency (Aromatase (Homo sapiens)): inactive
